ADAM17 inh: inhibitors of human ADAM17; recombinant ADAM17, EDANS/DABCYL FRET peptide cleavage; inhibition, % at 6.95 µM; actives 0.83% (n = 370,000);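 active = inhibition above the mean of compounds lying between control limits plus 3 SD, set per campaign, cut at about 8.5% in these data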;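 note: 0% = DMSO-only wells as the low control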
APOBEC3A inh: inhibitors of human APOBEC3A DNA deaminase; recombinant A3A, FAM/TAMRA ssDNA deamination fluorescence; P31941; actives 0.41% (n = 330,000); inhibition, % at 20 µM;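 active = at least 40% inhibition at 20 µM here, with at most 30% in a related deaminase screen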;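 note: plate controls were A3A with DMSO for no effect and wells lacking A3A enzyme for full effect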
A3G deaminase: blocks human APOBEC3G single-stranded DNA deamination. recombinant A3G, ssDNA deamination FAM/TAMRA fluorescence. inhibition, % at 20 µM. actives 0.28% (n = 330,000). AID 493012;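 active = inhibition of at least 40% at 20 µM, with no more than 30% in the related APOBEC3A deaminase screen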;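 note: plate controls were DMSO wells with A3G for no effect and wells lacking A3G enzyme for full effect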
NRP1-CendR mod: alters CendR peptide binding to human NRP-1; O14786; actives 0.85% (n = 360,000); FAM-RPARPAR peptide binding to NRP-1, fluorescence polarization; inhibition, % at 25 µM;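 active = inhibition or corrected inhibition above about 18%, plus a signal ratio from 0.5 to 1.5, limit read from the data, passing the limit was not always enough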
ADAM10 inh: inhibits human ADAM10. actives 0.62% (n = 370,000). recombinant ADAM10, EDANS/DABCYL FRET peptide cleavage, 3 h. inhibition, % at 7 µM. O14672;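 active = inhibition above a per-campaign cutoff equal to the mean of compounds falling between control-based bounds plus 3 SD, cut at about 20% in these data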;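 note: 0% = DMSO wells while the 100% control is not disclosed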
Target sequence (O14672 214-748 limits assumed): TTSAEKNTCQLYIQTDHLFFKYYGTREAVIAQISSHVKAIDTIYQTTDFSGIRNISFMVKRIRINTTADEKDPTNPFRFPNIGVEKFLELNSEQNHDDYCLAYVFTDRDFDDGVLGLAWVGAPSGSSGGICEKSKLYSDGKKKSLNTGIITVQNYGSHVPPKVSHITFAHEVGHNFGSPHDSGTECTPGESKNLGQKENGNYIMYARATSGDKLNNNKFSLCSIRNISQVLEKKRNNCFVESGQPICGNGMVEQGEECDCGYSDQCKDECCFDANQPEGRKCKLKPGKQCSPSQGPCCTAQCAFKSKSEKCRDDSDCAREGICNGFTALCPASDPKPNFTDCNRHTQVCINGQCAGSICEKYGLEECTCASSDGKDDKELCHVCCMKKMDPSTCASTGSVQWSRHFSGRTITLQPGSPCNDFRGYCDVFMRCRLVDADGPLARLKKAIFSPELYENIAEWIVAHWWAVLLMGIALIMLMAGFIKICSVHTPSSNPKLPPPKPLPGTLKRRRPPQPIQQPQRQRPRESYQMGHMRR
ADAM10 confirm: confirmation of inhibitors of human ADAM10; actives 1% (n = 2,100); inhibition, % at 6.95 µM; ADAM10 QFRET peptide cleavage, EDANS fluorescence; shares compounds with ADAM10 inh;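 active = inhibition above about 20% chosen separately for each screening run, limit read from the data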;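 note: 0% = DMSO wells and 100% = marimastat wells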
ADAM17 counter: inhibits human ADAM17 in ADAM10 exosite counter-screen | shares compounds with ADAM10 inh | ADAM17 QFRET peptide cleavage, EDANS fluorescence | inhibition, % at 6.95 µM | actives 0.5% (n = 2,100) | AID 743214;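 active = mean triplicate inhibition above the solvent-only control wells' mean plus 3 SD, cut at about 12% in these data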;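 note: 0% = DMSO wells and 100% = marimastat wells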
ADAM10 counter: ADAM10 inhibition, counter-screen for ADAM17 exosite hits; actives 47% (n = 2,900); recombinant ADAM10, EDANS/DABCYL FRET peptide cleavage, 3 h; shares compounds with ADAM17 inh; inhibition, % at 6.95 µM;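 active = mean inhibition over the triplicate runs exceeds the activity threshold set in the earlier primary screen, cut at about 20% in these data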;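 note: 0% = DMSO wells and 100% = marimastat wells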
ADAM17 confirm: human ADAM17 inhibition, confirmation | shares compounds with ADAM17 inh | recombinant ADAM17, EDANS/DABCYL QFRET peptide cleavage | inhibition, % at 6.95 µM | actives 65% (n = 2,900);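 active = mean inhibition across replicates above the hit cutoff set in the primary screen, cut at about 8.5% in these data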;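 note: 0% = DMSO wells and 100% = marimastat wells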
The depositor's hits bear a star; nt = no result given. Rows were chosen to be rich in hits. Some 2.4% of all compounds tested hit in one or more screens of this group.

SMILES	ADAM17 inh	APOBEC3A inh	A3G deaminase	NRP1-CendR mod	ADAM10 inh	ADAM10 confirm	ADAM17 counter	ADAM10 counter	ADAM17 confirm
Cc1ccc(Cn2nnc3c(=O)[nH]c(C4CCN(S(=O)(=O)c5cc(C)ccc5C)CC4)nc32)cc1	15*	4	-4	20	43*	5	3	25*	11*
CC(C)(C)c1ccc(-c2nnc(SCC(=O)Nc3cccc4ccccc34)n2Cc2ccco2)cc1	9.2*	nt	nt	nt	20*	6	2	36*	17*
CC(=O)Nc1nc(C)c(Oc2ccccc2)c(=O)[nH]1	0	4	-4	12	-2	nt	nt	nt	nt
CCOC(=O)c1sc(NC(=O)CSc2n[nH]c(CC(C)C)n2)nc1C	8.8*	0	-4	-5	27*	0	0	5	-2
CCCCN1CC(COCc2ccccc2)Oc2cccc(OCCN3C(=O)[C@@H]4[C@H](C3=O)C3C=C[C@H]4C3)c2S1(=O)=O (some centres undefined)	13*	nt	nt	-4	26*	7	2	44*	18*
Oc1cccc(/C=N/N=C/c2cccc(O)c2O)c1O	-1	-5	-2	-16	3	nt	nt	nt	nt
O=C(CSc1nnc(-c2ccc(Cl)cc2)n1Cc1ccco1)Nc1cccc2ccccc12	-1	nt	nt	nt	-11	nt	nt	nt	nt
COc1ccc(C)cc1NC(=O)CSc1nnc(COc2ccccc2)n1Cc1ccco1	6	1	0	-12	15	nt	nt	nt	nt
CCCc1c(C(=O)N/N=C/C2CC=CCC2)nnn1-c1nonc1N (centres undefined)	-5	nt	nt	-9	-10	nt	nt	nt	nt
O=C(Cc1c[nH]c2ccccc12)Nc1ccc(Nc2cccnc2)c(-c2ccc(OC(F)(F)F)cc2)c1	1	nt	nt	nt	0	nt	nt	nt	nt
CC(C)CN1C(=O)[C@]2(CC(=O)N(C)C2c2ccccc2)c2cc(-n3cc(CO)nn3)ccc21 (some centres undefined)	4	nt	nt	nt	2	nt	nt	nt	nt
COC(=O)C1=C(C)N(Cc2ccc(C(F)(F)F)cc2)C(=NCc2ccccc2)NC1c1cccc(Cl)c1 (centres undefined)	5	nt	nt	nt	13	nt	nt	nt	nt
c1ccc(Sc2ccccc2CN2CCCC2)cc1	-3	2	3	6	0	nt	nt	nt	nt
S=C(Nc1ccc(Cl)c(Cl)c1)N1CCN(c2ccccn2)CC1	-4	0	-7	10	6	nt	nt	nt	nt
CCCCCOC(=O)CCN1C(=O)/C(=C2\SC(=S)N(CCC(=O)OCCCCC)C2=O)SC1=S	-2	3	9	7	11	nt	nt	nt	nt
Cc1ccccc1CN1[C@@H](C)[C@H](c2ccccc2)Oc2cccc(NCCc3ccccc3)c2S1(=O)=O	-2	nt	nt	nt	-4	nt	nt	nt	nt
COc1cc(/C=C/C=C2/CC/C(=C/C=C/c3ccc(O)c(OC)c3)C2=O)ccc1O	17*	nt	nt	-212	22*	2	1	6	5
Cc1ccc(S(=O)(=O)NCC2Cc3ccccc3N2S(=O)(=O)c2ccc(C)cc2)cc1 (centres undefined)	9.2*	nt	nt	nt	22*	7	3	39*	17*
O=C1COc2ccccc2C(c2nnnn2Cc2ccccc2)N1Cc1cccs1 (centres undefined)	0	nt	nt	nt	1	nt	nt	nt	nt
Nn1c(SCC(=O)Nc2nccs2)nnc1-c1cc(-c2ccc(F)cc2)n[nH]1	1	nt	nt	nt	4	nt	nt	nt	nt
Cc1nc(SC2CC(=O)N(c3cc(Cl)cc(Cl)c3)C2=O)nc2c1CCCC2 (centres undefined)	10*	-3	-4	0	34*	5	1	11	8
COc1ccc(NC(=O)CC2C(=O)N(C)C(=S)N2CCc2ccc(F)cc2)cc1 (centres undefined)	12*	-2	-7	-3	21*	1	0	25*	14*
O=C(CSc1nc2ccccc2[nH]1)Nc1nc(-c2cccc(Br)c2)cs1	23*	-2	-9	7	50*	23*	7	40*	24*
